An excerpt weighted towards active compounds, which were near 6.2% of everything screened.
RORg inh: inhibitors of mouse ROR gamma transcriptional activity | Potency, µM (titrated, usually from 53.6 µM), for inactives: at the top dose activity change, negative = inhibition, actives largely listed as inhibitors | Drosophila S2 Gal4-RORgamma UAS-luciferase reporter, 20 h | P51450 | AID 2551 | 310,000 tested, 5.4% active; also: nearly all actives have a fitted effect of over 60% in size
Target sequence (P51450 whole entry, looked up, the tested form may be a part): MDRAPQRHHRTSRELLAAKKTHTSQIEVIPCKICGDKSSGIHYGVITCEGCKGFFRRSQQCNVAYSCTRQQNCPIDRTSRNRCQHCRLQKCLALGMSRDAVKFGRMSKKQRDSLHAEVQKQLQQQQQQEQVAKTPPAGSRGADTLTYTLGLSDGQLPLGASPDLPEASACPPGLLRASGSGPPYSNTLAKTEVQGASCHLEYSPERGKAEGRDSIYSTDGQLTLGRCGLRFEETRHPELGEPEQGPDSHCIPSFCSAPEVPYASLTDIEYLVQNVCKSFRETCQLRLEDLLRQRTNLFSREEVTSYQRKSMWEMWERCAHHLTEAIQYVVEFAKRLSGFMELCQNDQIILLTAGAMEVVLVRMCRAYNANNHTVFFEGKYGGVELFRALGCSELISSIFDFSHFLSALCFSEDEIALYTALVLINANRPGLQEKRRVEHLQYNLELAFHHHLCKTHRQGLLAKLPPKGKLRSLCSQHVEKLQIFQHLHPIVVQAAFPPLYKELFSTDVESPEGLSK
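Stable Schneider cell line, Gal4 DNA-binding domain fused to ROR gamma, UAS-luciferase. Cmpd 1 hr RT → CuSO4 700 uM final → 20 hr RT → luciferase reagent 10 min → luminescence.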
Luc counter: Kinase-Glo luciferase inhibition (counter-screen). Q27757. Kinase-Glo luciferase, ATP luminescence, 8 min. Potency, µM (highest dose often 38.3 µM), inactives show at the top dose activity change, negative = inhibition, actives largely listed as inhibitors. 200,000 tested, 0.28% active. AID 1379; also: nearly all actives have a fitted effect of over 60% in size
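Compounds were added to a substrate mix at pH 7.2 (50 mM imidazole, 10 uM ATP, within the enzyme's linear range), followed by Kinase-Glo detection reagent; luminescence was measured after 8 minutes at ambient temperature.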
VP16 counter: inhibits Gal4-VP16 luciferase reporter, ROR gamma counter-screen | 310,000 tested, 3.5% active | AID 2546 | Potency, µM (doses to about 53.6 µM), without a hit: at the highest dose activity, negative = inhibition, usual class: inhibitors | Drosophila S2 Gal4-VP16 UAS-luciferase, luminescence, 20 h;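 also: Gal4-VP16 expression switched on by copper sulfate through the metallothionein promoter; nearly all actives have a fitted effect of over 50% in size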
An asterisk follows results filed as active; ? = inconclusive; . = no result given; [ ] = dose if it differs, or a comment. Calls follow the shape of the dose curve; as a rule, active = well fitted curve in the direction sought with a large enough effect; inconclusive = small, poorly fitted or top-dose-only effect, or another doubt; inactive = no such curve, though single readings can be large; an effect the other way counts as inactive or inconclusive. % is scaled to controls: 0 for no effect and ±100 for the full control effect; potency is read from the fitted curve at half-maximal effect.

SMILES	RORg inh	Luc counter	VP16 counter
CCCCOc1ccc(C(=O)NNC(=S)NC(=O)CC)cc1	-29%	2%	?
NNc1nc(-c2ccccc2)cc(-c2ccccc2O)n1	7.1µM*	-1%	13µM*
COC(=O)C(Cc1ccc(O)cc1)NC(=O)c1ccc2c(c1)OCCO2 (stereo unspecified)	0.63µM*	.	2µM*
CC(=O)N(Cc1ccccc1)Cc1nc2sc(C)c(C)c2c(=O)[nH]1	3%	1%	4%
O=C(c1[nH]nc2c1CCc1ccccc1-2)N1CCN(Cc2ccc3c(c2)OCO3)CC1	?	.	-11%
O=C(O)[C@H](C1NCCS1)N1C(=O)c2ccccc2C1=O (stereo partly specified)	.	-1%[7.66 µM]	.
Cc1noc(C)c1COc1cccc(C(=O)N2CCN(C/C=C/c3ccccc3)CC2)c1	16%	-2%	2%
COc1cc(S(=O)(=O)NCc2cccnc2)ccc1F	12%	-4%	8%
O=C(N/N=C/c1ccccc1O)C(=O)Nc1ccccn1	1.4µM*	-19%	10µM*
NS(=O)(=O)c1ccc(NC(=S)Nc2nn(Cc3ccc(Cl)cc3Cl)cc2Cl)cc1	6.3µM*	4%	6.3µM*
Cc1cc(NC(=O)c2ccc3c(c2)C(=O)N(c2cccc(C)c2C)C3=O)no1	?	.	18µM*
Cc1cc(NC(=O)c2ccc(F)cc2F)n(-c2nc3ccccc3[nH]2)n1	1.1µM*	-1%	1.8µM*
CC(C)NS(=O)(=O)c1ccc(NC(=S)NC(=O)c2cccc([N+](=O)[O-])c2)cc1	-6%	1%	-17%
O=C1C=CC(=O)N1c1ccc(OC(F)F)cc1	6.3µM*	3%	4.5µM*
CCCCNC(=O)N1CCN(C(c2ccccc2)c2ccccc2)CC1	-39%	.	13%
Cc1ccc(O)c(N=NC2=C(O)CC(C)(C)CC2=O)c1	7.9µM*	-2%	8.9µM*
Cc1ccccc1Nc1c(-c2ccccn2)nc2c(C)cccn12	4µM*	-4%	7.9µM*
O=C(Nc1cccc(O)c1)c1cc(-c2ccccc2Cl)on1	0.22µM*	.	1.3µM*
CC(C)CN(C(=O)COC(=O)CCCc1c[nH]c2ccccc12)c1c(N)n(Cc2ccccc2)c(=O)[nH]c1=O	15%	.	1%
Cc1ccc(S(=O)(=O)N2CCN(c3ccccn3)CC2)cc1	-1%	.	2%
COc1cccc(NC(=O)COc2ccc(C(=S)N3CCN(C)CC3)cc2OC)c1	15%	.	-3%
O=C1C2C(c3ccccc3)CC=CC2C(c2ccc3ccccc3c2)N1Cc1ccccc1 (stereo unspecified)	42%	.	2%
C=CCSCC=C	10%	-5%	7%
CSc1ccc(CN(C)CC(=O)Nc2ccccc2Br)cc1	19%	0%	-2%
CCCn1nnnc1NC(=O)c1ccc(C)cc1Cl	3.5µM*	-1%	6.3µM*
SMILES	RORg inh	Luc counter	VP16 counter
Cc1ccc(N2C(=O)Nc3ccccc3S2(=O)=O)cc1Cl	42%	.	-4%
COCCNC(=O)NC(=O)CN1CCN(C(c2ccccc2)c2ccccc2)CC1	9%	-1%	-10%
Cc1ccc(CSCC(=O)N/N=C/c2cccc(OC3CSC3)c2)cc1	-13%	-1%	-9%
Cc1c(Cl)cccc1NC(=S)N(Cc1ccco1)C(C)c1ccccn1 (stereo unspecified)	10µM*	0%	?
CC(C)n1c(C(F)(F)F)nc2cc(C(=O)N3CCCCC3)ccc21	?	.	6%
Cc1ccc([N+](=O)[O-])cc1S(=O)(=O)N(C(=O)c1ccncc1)c1ccc2oc3c(c2c1)CCCC3	-25%	-3%	-9%
O=C(CCCCCNC(=O)c1ccccc1)N/N=C/c1ccccc1O	6.3µM*	1%	20µM*
O=c1c(CCc2ccccc2)nc2cnc(Oc3ccccc3)nc2n1C1CC1	32%	.	1%
CC12C=CC3(O1)C(C(=O)N1CCCOC13)C2C(=O)O (stereo unspecified)	27%	0%	2%
O=C(C1CC1)N(Cc1nc2ccccc2c(=O)[nH]1)Cc1cccs1	?	.	-1%
Cc1ccc(C)c(-n2cc(CNCCc3cnccn3)c(-c3ccccc3)n2)c1	-10%	.	-6%
CCO	-2%	.	2%
Cc1ccccc1OCC(=O)N/N=C/c1cn(Cc2ccccc2)c2ccccc12	18µM*	-1%	?
CCN1CCN(C(=S)Nc2ccc3nc4n(c(=O)c3c2)CCCCC4)CC1	15%	-1%	-10%
COc1ccccc1CN(Cc1nc2ccccc2c(=O)[nH]1)S(=O)(=O)c1ccc2ccccc2c1	?	2%	0%
Cc1ccc(NC(=O)CSCC(=O)N2c3ccccc3CCc3ccccc32)cc1	42%	0%	12%
S=C(Nc1ccccc1)N1CCn2c1nc1ccccc12	0.56µM*	0%	5µM*
c1cc(CSSCc2ccncc2)ccn1	.	-1%[7.66 µM]	.
CCN(CC)c1ccc(/C=N/NC(=S)NCc2ccccc2)c(O)c1	8.9µM*	2%	7.1µM*
Cc1ccn(CC(C)C(=O)O)n1 (stereo unspecified)	-9%	-1%	7%
FC(F)(F)c1ccccc1NC(=S)N1CCN(c2ccccn2)CC1	?	0%	2%
CCC(C)c1c(O)nc(SCC(=O)N2CCCCCC2)[nH]c1=O (stereo unspecified)	-21%	.	-6%
O=C(N=Nc1c(O)n(Cc2ccccc2)c2ccccc12)c1ccncc1	-21%	.	-8%
CCOC(=O)N1CCC(NC(=O)c2cc(COc3ccccc3SC)on2)CC1	38%	.	-1%
Cn1nnc(NC(=S)NC(=O)c2ccc(-c3ccc(Br)cc3)o2)n1	0.71µM*	2%	5µM*
SMILES	RORg inh	Luc counter	VP16 counter
C#CC(C)(CC)NC(=O)Cn1nnc(-c2cccc(C(F)(F)F)c2)n1 (stereo unspecified)	?	2%	-26%
COc1ccc2c(c1)nc(NCCCO)n2Cc1ccccc1	-3%	.	0%
C(=N\Nc1nc2ccccc2[nH]1)/c1cccc2nccnc12	1µM*	.	5.6µM*
c1ccc(-c2onc(-c3ccco3)c2-c2ccc3[nH]ccc3c2)cc1	34%	.	-24%
Oc1ccccc1/C=N/NC(=S)NC1CC2CC1C1C=CCC21 (stereo unspecified)	8.9µM*	.	11µM*
Cc1ccc(N(CC(=O)NCc2ccccc2)C(=O)CCC(=O)Nc2ccccn2)cc1	-5%	.	1%
O=C(N/N=C\c1ccc(Sc2ccccn2)o1)c1cccc(Br)c1	8.9µM*	-5%	?
O=C1c2cccc3c([N+](=O)[O-])ccc(c23)C(=O)N1Cc1cccnc1	4.5µM*	4%	?

Assay outcomes: PubChem BioAssay, National Center for Advancing Translational Sciences (NCATS)
